Screening results deposited in PubChem by The Scripps Research Institute Molecular Screening Center.
LYPLA1 counter: LYPLA1 inhibitors, primary screen, counter-screen for PME1 inhibitor project, biochemical, fluorescence polarization, FP-Rh probe ABPP | recombinant LYPLA1 | inhibition, % at 5.9 µM | actives 0.16% (n = 320,000) | AID 2174, 2009;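 active = inhibition above the mean of all tested compounds plus 3 SD, set per campaign, cut at about 14% in these data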;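 also: inhibitors block serine hydrolase probe labeling of LYPLA1 so polarization falls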
Target sequence (O75608 whole entry, looked up): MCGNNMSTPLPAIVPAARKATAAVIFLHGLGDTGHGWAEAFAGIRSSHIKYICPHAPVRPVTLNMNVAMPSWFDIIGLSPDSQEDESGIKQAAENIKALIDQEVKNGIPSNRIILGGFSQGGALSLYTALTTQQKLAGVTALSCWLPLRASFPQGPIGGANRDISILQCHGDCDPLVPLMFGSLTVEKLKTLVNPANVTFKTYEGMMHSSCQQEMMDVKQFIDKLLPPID
PAD4 inh: human PAD4 inhibitors, primary screen, biochemical, fluorescence polarization, 1536-well format. recombinant PAD4, RCA probe fluorescence polarization. inhibition, % at 6.36 µM. actives 0.41% (n = 330,000);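 active = percent inhibition above a cutoff equal to the mean of all tested compounds plus 3 SD, cut at about 15% in these data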
PME-1 primary: PME-1 inhibitors via competitive probe labeling, primary screen, biochemical, fluorescence polarization, FP-Rh probe, HTS; actives 0.53% (n = 320,000); inhibition, % at 5.9 µM; recombinant PME-1; AID 2130, 2009; Protein phosphatase methylesterase 1 (Homo sapiens), Q9Y570;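 active = inhibition above the campaign mean of all compounds plus 3 SD, cut at about 26% in these data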;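 also: competitive labeling of PME-1 active site by serine hydrolase directed probe; inhibitors block probe labeling so polarization falls and inhibition rises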
Target sequence (Q9Y570 whole entry, looked up): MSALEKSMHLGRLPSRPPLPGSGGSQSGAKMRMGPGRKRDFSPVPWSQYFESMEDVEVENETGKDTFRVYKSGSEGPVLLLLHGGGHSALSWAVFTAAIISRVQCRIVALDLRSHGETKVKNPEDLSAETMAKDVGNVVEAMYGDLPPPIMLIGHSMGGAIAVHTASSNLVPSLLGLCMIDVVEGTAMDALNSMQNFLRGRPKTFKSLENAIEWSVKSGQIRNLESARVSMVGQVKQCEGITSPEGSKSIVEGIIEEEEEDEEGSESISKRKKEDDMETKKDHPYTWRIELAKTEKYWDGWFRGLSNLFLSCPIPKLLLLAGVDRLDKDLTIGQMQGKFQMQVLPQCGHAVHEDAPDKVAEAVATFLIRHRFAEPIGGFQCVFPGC
LYPLA2 inh: LYPLA2 inhibitors, primary screen, counter-screen for PME1 inhibitor project, biochemical, fluorescence polarization, FP-Rh probe ABPP; Acyl-protein thioesterase 2 (Homo sapiens), O95372; recombinant LYPLA2; inhibition, % at 5.9 µM; actives 0.38% (n = 320,000); AID 2177, 2009;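 active = inhibition above the screen-wide mean plus 3 SD, limit set per campaign, cut at about 26% in these data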
GSTO1 counter: inhibitors of recombinant GSTO1, primary screen, counter-screen for RBBP9 inhibitor project, biochemical, fluorescence polarization; actives 1.1% (n = 300,000); activity-based probe fluorescence polarization; inhibition, % at 5.96 µM; Glutathione S-transferase omega-1 (Homo sapiens), P78417;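 active = inhibition above the campaign mean inhibition plus 3 SD, cut at about 35% in these data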
Fam108B inh: mouse Fam108B serine hydrolase inhibitors, primary screen, counter-screen for RBBP9 inhibitor project, biochemical, fluorescence polarization | actives 0.33% (n = 300,000) | inhibition, % at 9.51 µM | recombinant Fam108B, FP-Rh probe fluorescence polarization;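 active = inhibition above the screen mean inhibition plus 3 SD, computed separately per campaign, cut at about 18% in these data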;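 also: inhibitors lower polarization as less probe binds the enzyme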
Fam108b inh conf: mouse Fam108b serine hydrolase inhibitors, confirmation, counter-screen for RBBP9 inhibitor project, biochemical, fluorescence polarization, triplicate; actives 44% (n = 930); inhibition, % at 9.51 µM; AID 1978, 2009; shares compounds with Fam108B inh; recombinant Fam108b, FP-Rh probe fluorescence polarization;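 active = inhibition above a limit from the primary screen, the mean over all compounds plus 3 SD, cut at about 19% in these data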;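 also: inhibitors free the probe so polarization falls as inhibition rises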
Fam108b inh: inhibition of mouse Fam108b by HTS hits, late-stage follow-up, biochemical, gel-based ABPP, soluble recombinant form; shares compounds with Fam108B inh; fluorophosphonate probe; inhibition, % at 20 µM; actives 44% (n = 260); AID 588649, 2011; in the data active = inhibition above about 40%
A number is an active result; . = inactive; / = no result shown. Sampled rows, rich in hits. Any-hit rate of the full collection: about 1.8%.

SMILES	LYPLA1 counter	PAD4 inh	PME-1 primary	LYPLA2 inh	GSTO1 counter	Fam108B inh	Fam108b inh conf	others
CCCCCC(=O)Nc1nc(C)c(-c2csc(Nc3ccc(Cl)cc3)n2)s1	.	.	.	.	.	20.2	.
O=C1CN(C(=O)COC(=O)[C@@H]2CCCN2S(=O)(=O)c2ccc(Cl)cc2)c2ccccc2N1	/	.	/	/	/	/	/
Cc1cc(C)cc(Nc2nc(-c3ccc(S(=O)(=O)N4CCCC4)cc3)cs2)c1	.	.	.	.	.	24	.
Nc1ncnc2c1ncn2[C@@H]1O[C@H](CNCc2ccccc2OCc2ccc(Cl)cc2Cl)[C@@H](O)[C@H]1O	/	.	/	/	/	/	/
CC1(C)CC(=O)C2=C(C1)c1c(ccc3ccccc13)NC2c1cc([N+](=O)[O-])cc([N+](=O)[O-])c1O (stereo unspecified)	.	.	.	.	.	26	57	Fam108b inh=50
Cc1cccc(N2C(=O)c3cccc4cccc(c34)C2=O)c1	.	.	.	.	.	.	/
O=C(CNc1cccc2ccccc12)N/N=C/c1cccc(Oc2ccccc2)c1	.	.	36	.	.	33	.
N#CC1=C(N)SC(N)=C(C#N)C1c1ccoc1	.	.	.	.	.	25.6	.
CC(C)N(C(=O)[C@H]1C[C@H](CC(=O)NCCCn2ccnc2)C(=O)N2CCc3c([nH]c4cc(CCC(=O)N(C)C)ccc34)[C@]12C)C(C)C	/	.	/	/	/	/	/
COc1ccc(CNC(=O)C2CCN(C(=O)c3csc(Nc4ccc(C)cc4)n3)CC2)cc1	.	.	.	.	.	.	/
COCCn1c(N)c(N(Cc2ccccc2)C(=O)C2CCCC2)c(=O)[nH]c1=O	.	.	.	.	.	.	/
O=C(NN1C(=O)/C(=C/C=C/c2ccco2)SC1=S)c1ccncc1	.	.	.	.	.	41	.
CSC[C@@H]1NC(=S)N(c2ccc(C)cc2)C1=O	.	.	60.3	.	.	30.6	50.2	Fam108b inh=40.0
CCCCn1c(N)c(N(CCOC)C(=O)COC(=O)COc2cc(C)c(Cl)cc2C(C)C)c(=O)[nH]c1=O	.	.	.	.	.	.	/
COc1ccc(C(=O)/C=C/Nc2ccc(S(=O)(=O)Nc3cccc(C(C)=O)c3)cc2)cc1	.	.	43	.	.	34	20
CSCC[C@H](NC(=O)N1CCn2c1nc1ccccc12)C(=O)N1CCCCC1	.	.	.	.	.	.	/
COc1ccc(OC)c(Nc2nc(-c3sc(NC(=O)c4ccccc4)nc3C)cs2)c1	.	.	.	.	.	18.6	.
COc1ccc(C(CNC(=O)c2oc3c(Cl)cccc3c2C)N2CCCC2)cc1 (stereo unspecified)	.	.	.	.	.	.	/
CSC1=NSC2=NC(=O)/C(=C/c3coc4ccc(O)cc4c3=O)C(=N)N12	.	.	.	.	.	27.7	.
CN(C)c1ccc(NC(=O)C(=O)C2C(=O)Nc3ccccc32)cc1 (stereo unspecified)	.	.	.	.	.	.	/
Cn1cc(C(=O)c2ccc(Cl)cc2Cl)cc1C(=O)N/N=C(\N)COc1ccc(Cl)cc1Cl	.	.	.	.	.	.	/
COc1ccc(C(=O)N/N=C(\C)c2ccc3c(c2)C2C=CCC2C(c2ccccc2)N3)cc1 (stereo unspecified)	.	.	.	.	.	20	.
CC(=O)N1CC(C)Sc2ccc(S(=O)(=O)NCCc3cccc(C)c3)cc21 (stereo unspecified)	.	.	.	.	.	.	/
O=P(Cc1ccccc1)(c1ccccc1)c1ccccc1	.	.	.	.	.	.	/
CN(C(=O)COC(=O)c1ccc(Br)c(S(=O)(=O)N2CCOCC2)c1)C1CCCCC1	/	.	/	/	/	/	/
SMILES	LYPLA1 counter	PAD4 inh	PME-1 primary	LYPLA2 inh	GSTO1 counter	Fam108B inh	Fam108b inh conf	others
O=C(Nc1cccc(Cl)c1)Nc1ccc2c(c1)OCO2	.	.	.	.	.	19.1	.
O=C(O)C1Nc2c(Cl)cc(Cl)cc2C2C=CCC12 (stereo unspecified)	.	.	.	.	.	33	24
CC1CC(C)CN(C(=O)CN2C(=O)NC3(CCCCCCC3)C2=O)C1 (stereo unspecified)	.	.	.	.	/	/	/
O=C(O)c1cccc(-c2ccc(/C=c3/sc4nc5ccccc5n4c3=O)o2)c1	.	.	.	.	.	25.3	.
CN(C)c1ccc(NC(=O)c2cccc(C(=O)Nc3ccc(N(C)C)cc3)n2)cc1	.	.	.	.	.	21	32	Fam108b inh=.
CC1CC(C)CN(C(=O)C2CCN(S(=O)(=O)c3c(Cl)cccc3Cl)CC2)C1 (stereo unspecified)	.	.	.	.	.	.	/
CSC1=NSC2=NC(=O)/C(=C/c3coc4ccccc4c3=O)C(=N)N12	.	.	.	.	.	40.6	52.0	Fam108b inh=.
O=C(NCc1n[nH]c(=O)c2ccccc12)C1CC(=O)N(c2ccc(Cl)cc2)C1 (stereo unspecified)	.	.	.	.	.	.	/
CCCC(=O)N(Cc1cc(=O)[nH]c2ccccc12)c1ccccc1	.	.	.	.	.	.	/
CCOc1ccccc1Nc1nc(-c2sc(NC(=O)c3ccc([N+](=O)[O-])cc3)nc2C)cs1	.	.	.	.	.	22.1	24.5
Cc1cc(C(C#N)c2ccc(Cl)cc2)c(Cl)cc1NC(=O)c1cc(I)cc(I)c1O (stereo unspecified)	.	.	40	.	.	25	42	Fam108b inh=45
O=C(CN1CCCCC1)Nc1cccc(Oc2ccccc2)c1	.	.	.	.	.	.	/
COc1ccc(OCCN(C)C(=O)c2cccc(S(=O)(=O)N(C)c3ccccc3)c2)cc1	.	.	.	.	/	/	/
CCOC(=O)c1ccc(Nc2cc(C)nc(-c3ccccc3)n2)cc1	.	.	.	.	.	18.4	.
COc1ccc(N2CCN(C(=O)COC(=O)c3ccc(C)o3)CC2)cc1	.	.	.	.	.	.	/
CCCCC1=CC2=C(c3ccco3)C(=O)C(C)(OC(=O)c3ccc(OC)cc3)C(=O)C2=CN1CCOC (stereo unspecified)	.	.	.	.	.	.	/
O=C(Nc1cc(S(=O)(=O)N2CCOCC2)ccc1OCC(F)(F)F)C1=COCCO1	.	.	.	.	.	.	/
O=C(NN1C(=O)/C(=C/c2ccc(O)c([N+](=O)[O-])c2)SC1=S)c1ccccc1Cl	.	.	.	.	.	24.8	20.4
CC(C)C(C(=O)O)N1C(=O)/C(=C/C=C/c2ccco2)SC1=S (stereo unspecified)	.	.	.	.	.	38	.
